Results on 8 compounds are retold here after PubChem BioAssay (Tox21).

Molecules are shown by their SMILES. Values without a mark were called inactive. Results filed as inconclusive are left out. The source made the active and inactive calls. Unless noted, the call rests on the fitted dose curve.

Test [1] can be described thus: Nuclear factor erythroid 2-related factor 2/antioxidant responsive element (Nrf2/ARE) small molecule agonists: qHTS cell viability counter screen in human keratinocytes (AID 1919968; active means well fitted curve in the direction sought with a large enough effect in the repeat runs; an effect the other way counts as inactive or inconclusive; further: nearly all actives have a fitted effect of over 55% in size; further: potency means the concentration at half of the fitted maximal effect). In outline: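 Measured as CellTiter-Fluor fluorescence, this readout tracks cytotoxicity in the same wells as the ARE-luciferase screen. HaCaT reporter cells (1,500/well) received compounds after a 5 h pre-incubation and were exposed for 23 h.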

Test [2] has as its target KiSS-1 receptor (Homo sapiens) (UniProt Q969F8). The test can be described thus: Human kisspeptin (KISS1R) small molecule agonists, calcium flux assay in KISS1R-HEK293 cells (AID 1920064; active means well fitted curve in the direction sought with a large enough effect in the repeat runs; an effect the other way counts as inactive or inconclusive). In outline:
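Measures KISS1R agonism through calcium-sensitive dye fluorescence in stably transfected HEK293 cells, read for 3 min after pin-tool compound delivery; 15-point titrations in triplicate.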
(In general: Calcium assays in cells follow changes in intracellular calcium, usually with a dye or a luminescent sensor.)

A short description of test [3]: G protein-coupled receptor (GPCR) small molecule agonists, calcium flux assay: HEK293 wild type cell line counter screen (AID 1920065). Put shortly:
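Readout: fluorescence at 480 nm excitation/540 nm emission, sampled at 1 s intervals for 3 min. Cells had been cultured 18 h, then dye-loaded 1 h at 37 C before compound or ATP addition.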

The nature of test [4]: p53 small molecule agonists, cell-based qHTS assay with human liver microsomes (AID 1963577). Put shortly:
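Fluorescence of the beta-lactamase reporter in p53RE-bla cells, detected with LiveBLAzer substrate (2 h, room temperature, dark), served as the read-out after 16 h compound exposure at 37 C with human liver microsomes and NADPH, each 0.5 mg/mL final.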

Test [5] is described as follows: p53 small molecule agonists, cell-based qHTS assay with rat liver microsomes (AID 1963578). Put shortly: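 Cells carrying a p53 response element–beta-lactamase reporter were plated and rested 5 h, then dosed with compound in DMSO plus rat liver microsomes and NADPH, each at 0.5 mg/mL final. After 16 h at 37 C, LiveBLAzer substrate was added for 2 h.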
In general terms: qHTS replaces the single test concentration by a dilution series.

The nature of test [6]: p53 small molecule agonists, cell-based qHTS assay with human liver microsomes: qHTS cell viability counter screen (AID 1963579). Further: nearly all actives have a fitted effect of over 45% in size. Further: potency means the concentration at half of the fitted maximal effect. In outline: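 Cytotoxicity counter screen: p53RE-bla, 4,000 cells/well; 5 h settle, 37 C/5% CO2; cpd + HLM 0.5 mg/mL + NADPH 0.5 mg/mL (final); 16 h, 37 C; CellTiter-Glo, 30 min RT, luminescence.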
The nature of test [7]: p53 small molecule agonists, cell-based qHTS assay with rat liver microsomes: qHTS cell viability counter screen (AID 1963580). Further: nearly all actives have a fitted effect of over 45% in size. Further: potency means the concentration at half of the fitted maximal effect. Put shortly: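 p53RE-bla HCT-116 cells were exposed 16 h at 37 C to compounds with rat liver microsomes (0.5 mg/mL) and NADPH (0.5 mg/mL). Viability was measured in the same wells as ATP content by CellTiter-Glo luminescence.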
Test [8] can be described thus: p53 small molecule agonists, cell-based qHTS assay: qHTS cell viability counter screen (AID 1963581). Further: nearly all actives have a fitted effect of over 45% in size. In outline: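 In the same plates used for the p53 bla reporter, HCT-116 cells given compounds for 16 h at 37 C received CellTiter-Glo; luminescence was recorded 30 min later at room temperature.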
Test [9] concerns the target 5-hydroxytryptamine receptor 2A (Homo sapiens) (UniProt P28223). Put plainly: 5-hydroxytryptamine receptor 2A (HTR2A) small molecule antagonists, cell-based qHTS assay (AID 1963586). Further: nearly all actives have a fitted effect of over 45% in size. In outline: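 Antagonist-mode intracellular calcium assay: DOI (4 nM) added after 5 min compound pre-incubation at room temperature to dye-loaded HTR2A-CHO cells. Fluorescence followed for 3 min, sampled every second.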

For test [10] the target is unchanged. Put plainly: 5-hydroxytryptamine receptor 2A (HTR2A) small molecule agonists, cell-based qHTS assay (AID 1963587). Further: nearly all actives have a fitted effect of over 30% in size. Put shortly:
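CHO cells stably expressing human HTR2A, plated 18 h, loaded with calcium dye 1 h at 37 C. Agonist mode: compounds added and intracellular calcium fluorescence recorded kinetically for 2 min at 1 sec intervals.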

The target in test [11] is Muscarinic acetylcholine receptor M1 (Homo sapiens) (UniProt P11229). Put plainly: Cholinergic receptor muscarinic 1 (CHRM1) small molecule antagonists, cell-based qHTS assay (AID 1963588). Further: nearly all actives have a fitted effect of over 40% in size. Further: potency means the concentration at half of the fitted maximal effect. Put shortly: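 CHRM1-CHO calcium-flux assay, antagonist mode. Cells were seeded 18 h, dye-loaded 1 h at 37 C and given compound for 5 min at RT, then acetylcholine was added at 50nM. FDSS fluorescence was read 3 min; 15 concentrations, three runs.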
Chain of Muscarinic acetylcholine receptor M1 (Homo sapiens) (P11229 whole entry, looked up): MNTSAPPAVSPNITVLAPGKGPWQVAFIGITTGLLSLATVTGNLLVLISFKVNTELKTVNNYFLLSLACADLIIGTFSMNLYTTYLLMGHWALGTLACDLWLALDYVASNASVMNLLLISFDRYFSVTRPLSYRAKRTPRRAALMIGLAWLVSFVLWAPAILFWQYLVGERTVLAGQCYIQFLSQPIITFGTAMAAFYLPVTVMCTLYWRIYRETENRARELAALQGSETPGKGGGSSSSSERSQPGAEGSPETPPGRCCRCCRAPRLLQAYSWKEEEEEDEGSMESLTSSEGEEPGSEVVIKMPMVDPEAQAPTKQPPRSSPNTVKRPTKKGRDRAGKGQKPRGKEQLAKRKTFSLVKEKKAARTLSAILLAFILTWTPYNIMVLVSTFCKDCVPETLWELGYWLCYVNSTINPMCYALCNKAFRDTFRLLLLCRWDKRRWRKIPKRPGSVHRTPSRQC

Test [12] has the same target. Put plainly: Cholinergic receptor muscarinic 1 (CHRM1) small molecule agonists, cell-based qHTS assay (AID 1963589). Further: nearly all actives have a fitted effect of over 35% in size. In outline: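 Each compound was tested at 15 concentrations across three independent runs on dye-loaded CHO cells stably expressing human CHRM1, reading intracellular calcium fluorescence kinetically at 1 sec intervals.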
Test [13] concerns the target Beta-2 adrenergic receptor (Homo sapiens) (UniProt P07550). Put plainly: Adrenergic beta2 receptor (ADRB2) small molecule antagonists, cell-based qHTS assay (AID 1963592). Further: series mostly up to about 92 µM; nearly all actives have a fitted effect of over 50% in size. In outline: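 Cells (CHO, stable ADRB2 overexpression) incubated 18-20hr at 37C; compounds added from DMSO; agonist mix (1nM isoproterenol, 100uM IBMX, 25uM Ro-20-1724) added; 0.5hr RT; d2-cAMP and anti-cAMP-cryptate added; 1hr RT; 665/615 nm read.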

Test [14] concerns the target D(2) dopamine receptor (Homo sapiens) (UniProt P14416). The test can be described thus: Dopamine D2 receptor (DRD2) small molecule agonists, cell-based qHTS assay (AID 1963594). Further: nearly all actives have a fitted effect of over 35% in size. In outline:
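HEK293 cells stably expressing human DRD2, pre-treated with PDE inhibitor Ro20-1724 (0.1 mM final) and compound 10 min at room temperature, then stimulated with NKH477 (200nM […]) for 30 min. cAMP read by HTRF (665/620 nm).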

Test [15] can be described thus: p53 small molecule agonists, cell-based qHTS assay (AID 1963582; active means well fitted activation curve with a large enough effect in the signal ratio in the repeat runs, not every such curve was filed as active; the % refers to the signal ratio). In outline:
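Compounds are pin-transferred in DMSO onto p53RE-bla cells and incubated 16 h at 37 C. The B/G FRET beta-lactamase substrate is then applied for 2 h at RT and fluorescence recorded.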

A short description of test [16]: cAMP Responsive Elements (CRE) small molecule agonists, cell-based qHTS assay (AID 1963590). In outline: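 Cell line: CRE-bla HEK 293T; medium DMEM/10% dialyzed FBS/0.1 mM NEAA/1 mM pyruvate/25 mM HEPES; 3 h compound exposure; beta-lactamase FRET readout after 2 h substrate loading at RT.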
Test [17] is described as follows: cAMP Responsive Elements (CRE) small molecule antagonists, cell-based qHTS assay (AID 1963591; active means well fitted inhibition curve with a large enough effect in the signal ratio in the repeat runs, not every such curve was filed as active; the % refers to the signal ratio). Put shortly: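 Inhibition of NKH477-driven (0.25 uM final) CRE-beta-lactamase signal in HEK293T cells, 3 h compound exposure at 37 °C, detected by FRET substrate fluorescence.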
Test [18] deals with D(2) dopamine receptor (Homo sapiens) (UniProt P14416). Put plainly: Dopamine D2 receptor (DRD2) small molecule antagonists, cell-based qHTS assay (AID 1963595; active means well fitted inhibition curve with a large enough effect in the signal ratio in the repeat runs, with a control signal flat; the % refers to the signal ratio). Put shortly:
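HEK293 cells stably expressing DRD2 were preincubated with 0.1 mM Ro20-1724, then with compound for 10 min at room temperature. Cells were stimulated with 200 nM NKH477 plus 12 nM quinpirole for 30 min, and cAMP was read by HTRF.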

Test [19] deals with Gonadotropin-releasing hormone receptor (Homo sapiens) (UniProt P30968). Put plainly: Human gonadotropin-releasing hormone receptor (GnRHR) small molecule agonists, calcium flux assay in GnRHR-HEK293 cells (AID 1920063). Further: nearly all actives have a fitted effect of over 35% in size. Put shortly: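 Fluorescence kinetics (480 nm excitation, 540 nm emission; 3 min, 1 s steps) report calcium mobilisation in human GnRHR-HEK293 cells in agonist mode. Dye incubation: 1 h, 37 C.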
Chain of Gonadotropin-releasing hormone receptor (Homo sapiens) (P30968 whole entry, looked up): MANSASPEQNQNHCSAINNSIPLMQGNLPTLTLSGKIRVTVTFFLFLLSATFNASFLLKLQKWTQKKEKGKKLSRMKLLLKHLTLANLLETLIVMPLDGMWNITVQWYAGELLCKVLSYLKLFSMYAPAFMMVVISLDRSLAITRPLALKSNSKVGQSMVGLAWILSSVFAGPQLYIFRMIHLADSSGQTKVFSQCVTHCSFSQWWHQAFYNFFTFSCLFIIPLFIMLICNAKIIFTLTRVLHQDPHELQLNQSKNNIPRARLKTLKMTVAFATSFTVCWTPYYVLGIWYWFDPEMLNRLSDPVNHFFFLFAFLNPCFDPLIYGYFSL

The target of test [20] is Beta-2 adrenergic receptor (Homo sapiens) (UniProt P07550). The test can be described thus: Adrenergic beta2 receptor (ADRB2) small molecule agonists, cell-based qHTS assay (AID 1963593).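 Further: CHO cells stably overexpressing human ADRB2.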 In outline:
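CHO cells stably over-expressing ADRB2 were plated overnight at 37C, then dosed with compounds plus a stimulation mix containing 100uM IBMX and 25uM Ro-20-1724 for 0.5hr at room temperature. cAMP was measured by HTRF competition, 1hr.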

Chain of D(2) dopamine receptor (Homo sapiens) (P14416 whole entry, looked up): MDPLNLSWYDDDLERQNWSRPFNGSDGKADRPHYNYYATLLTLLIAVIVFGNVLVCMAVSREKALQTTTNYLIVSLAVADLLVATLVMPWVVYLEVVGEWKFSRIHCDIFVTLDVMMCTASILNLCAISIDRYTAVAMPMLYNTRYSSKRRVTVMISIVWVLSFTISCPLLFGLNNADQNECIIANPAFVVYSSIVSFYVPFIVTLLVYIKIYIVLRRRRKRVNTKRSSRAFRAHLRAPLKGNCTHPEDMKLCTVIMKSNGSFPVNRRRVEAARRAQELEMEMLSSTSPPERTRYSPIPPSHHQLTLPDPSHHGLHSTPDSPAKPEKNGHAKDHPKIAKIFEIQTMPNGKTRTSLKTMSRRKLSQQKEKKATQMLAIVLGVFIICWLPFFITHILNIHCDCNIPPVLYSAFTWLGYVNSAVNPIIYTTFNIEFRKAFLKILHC
Chain of KiSS-1 receptor (Homo sapiens) (Q969F8 whole entry, looked up): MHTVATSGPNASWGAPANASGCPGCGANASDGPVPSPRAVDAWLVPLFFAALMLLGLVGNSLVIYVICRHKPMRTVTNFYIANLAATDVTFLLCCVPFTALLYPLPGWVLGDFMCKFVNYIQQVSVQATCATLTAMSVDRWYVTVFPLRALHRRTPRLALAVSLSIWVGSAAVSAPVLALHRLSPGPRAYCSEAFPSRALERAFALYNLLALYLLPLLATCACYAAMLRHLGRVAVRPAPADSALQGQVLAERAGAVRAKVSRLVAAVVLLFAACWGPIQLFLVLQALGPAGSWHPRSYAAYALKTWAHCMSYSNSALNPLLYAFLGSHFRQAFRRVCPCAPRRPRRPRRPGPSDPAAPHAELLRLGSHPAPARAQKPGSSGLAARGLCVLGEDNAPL
Chain of 5-hydroxytryptamine receptor 2A (Homo sapiens) (P28223 whole entry, looked up): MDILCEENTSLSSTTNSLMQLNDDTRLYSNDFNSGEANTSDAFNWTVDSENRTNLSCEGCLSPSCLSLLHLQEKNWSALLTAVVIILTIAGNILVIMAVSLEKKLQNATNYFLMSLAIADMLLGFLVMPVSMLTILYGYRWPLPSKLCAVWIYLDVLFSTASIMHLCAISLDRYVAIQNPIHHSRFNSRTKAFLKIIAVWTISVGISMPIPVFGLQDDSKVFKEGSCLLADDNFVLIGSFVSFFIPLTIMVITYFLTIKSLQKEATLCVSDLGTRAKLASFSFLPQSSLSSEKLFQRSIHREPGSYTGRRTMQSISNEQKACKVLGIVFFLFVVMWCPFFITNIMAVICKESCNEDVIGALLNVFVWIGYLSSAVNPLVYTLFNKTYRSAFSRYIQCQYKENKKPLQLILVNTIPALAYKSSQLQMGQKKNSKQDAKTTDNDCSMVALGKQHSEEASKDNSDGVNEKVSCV
Chain of Beta-2 adrenergic receptor (Homo sapiens) (P07550 whole entry, looked up): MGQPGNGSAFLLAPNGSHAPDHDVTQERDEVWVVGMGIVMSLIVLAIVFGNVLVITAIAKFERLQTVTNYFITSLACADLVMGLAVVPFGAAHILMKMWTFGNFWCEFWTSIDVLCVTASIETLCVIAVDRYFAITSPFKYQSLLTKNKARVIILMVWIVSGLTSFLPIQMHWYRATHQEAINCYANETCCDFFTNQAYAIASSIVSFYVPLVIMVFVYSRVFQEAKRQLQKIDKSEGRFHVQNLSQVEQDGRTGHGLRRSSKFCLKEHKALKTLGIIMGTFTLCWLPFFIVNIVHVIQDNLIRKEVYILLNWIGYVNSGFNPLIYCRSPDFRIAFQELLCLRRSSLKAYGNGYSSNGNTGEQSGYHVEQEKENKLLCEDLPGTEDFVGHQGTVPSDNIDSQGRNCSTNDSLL

With `O=C(OC1CCCCC1)c1ccccc1C(=O)OC1CCCCC1`, the Potency result in test [1], in test [2], in [3], in test [4], in [5] and in [6] was “inactive” throughout. Besides, the Potency entry in test [7], in test [8], in test [9], in test [10], in [11] and in test [12] was “inactive” each time. The Potency result in [13] and in test [14] was “inactive” in each case.
For `CCOC(=O)C(Cl)C(C)=O` (stereo not given), the Potency entry in [1], in test [2], in test [3], in [4], in test [5] and in test [6] was “inactive” throughout. Moreover, the Potency entry in [7], in test [8], in test [15], in [9], in test [12] and in test [16] was “inactive” each time. For the same compound, the Potency result in test [17], in test [13], in test [14] and in [18] was “inactive” throughout. Also, in test [11], the Potency is 4.26 µM (active).
As to `CCOc1nc(C(Cl)(Cl)Cl)ns1`, the Potency entry in test [1], in [2], in test [3], in test [4], in [5] and in [6] was “inactive” each time. The Potency entry in [8], in test [15], in test [9], in [10], in [12] and in [16] was “inactive” throughout. Moreover, the Potency result in test [17], in test [13] and in [18] was “inactive” throughout.
Turning to `FC(F)C(F)(F)OCC(Cn1cncn1)c1ccc(Cl)cc1Cl` (stereo not given), the Potency result in test [1], in test [2], in [3], in [4], in [5] and in test [6] was “inactive” each time. For the same compound, the Potency entry in test [9], in [10], in test [11], in [12], in test [13] and in [14] was “inactive” each time.
Regarding `CCC(C)c1cc(C(C)(C)C)cc(-n2nc3ccccc3n2)c1O` (stereo not given), the Potency entry in test [1], in [19], in [3], in test [4], in test [5] and in test [6] was “inactive” in each case. In addition, the Potency result in test [15], in test [9], in [10], in [11], in [16] and in test [17] was “inactive” throughout. The Potency result in [13] and in test [14] was “inactive” each time.
For the compound `CCCC(Cn1cncn1)c1ccc(Cl)cc1Cl` (stereo not given), the Potency entry in test [1], in [2], in [3], in test [4], in test [5] and in test [6] was “inactive” throughout. Moreover, the Potency result in [7], in test [8], in test [15], in test [9], in test [12] and in [13] was “inactive” throughout.
As for `CCCCCCCCc1ccc(O)cc1`, the Potency in test [1] is 43.5 µM (active); in test [6], 36.6 µM (active); in [7], 48.8 µM (active). Besides, the Potency result in test [2], in test [3], in test [4] and in test [13] was “inactive” throughout.
Take `Cc1cc(C)c(C2=C(OC(=O)CC(C)(C)C)C3(CCCC3)OC2=O)c(C)c1`: the Potency result in test [1], in test [2], in test [6], in [7], in test [8] and in [9] was “inactive” each time. In addition, the Potency entry in test [10], in [11], in test [12], in test [16], in test [17] and in [20] was “inactive” throughout. Moreover, the Potency entry in [14] and in test [18] was “inactive” each time.
